This is part of a sample that, as a whole, favours compounds with a hit. Of some 83,000 tested, about 20% had one in any assay.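 Interpretation: 100, growth as untreated; towards 0, rising growth inhibition; 0, no net growth; 0 to -100, cell death. Compounds scoring below 10 were considered active.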 Active and inactive are the calls of the source.
What was measured:
Assay in all cases: NCI-60 one-dose screen, 48 h (100 = growth as untreated, 0 = no growth, -100 = all killed)
Settings in all cases: 10 µM unless noted
HCT-15 colon = test system: HCT-15 colon
HT29 colon = test system: HT29 colon
SNB-75 CNS = test system: SNB-75 CNS
SNB-19 CNS = test system: SNB-19 CNS
U251 CNS = test system: U251 CNS
PC-3 prostate = test system: PC-3 prostate
SK-MEL-5 melanoma = test system: SK-MEL-5 melanoma
UACC-62 melanoma = test system: UACC-62 melanoma
LOX IMVI melanoma = test system: LOX IMVI melanoma
SK-MEL-28 melanoma = test system: SK-MEL-28 melanoma

Measured: growth

N#Cc1c(-c2ccc(C(F)(F)F)cc2)cc(NCC2CCS(=O)(=O)CC2)n2c1nc1ccccc12
inactive: HCT-15 colon 86.2% | HT29 colon 75.7% | SNB-75 CNS 52.5% | SNB-19 CNS 83.5% | U251 CNS 83.2% | PC-3 prostate 63.4% | SK-MEL-5 melanoma 77.7% | UACC-62 melanoma 80.8% | LOX IMVI melanoma 77.5%

O=C(NO)c1ccc(Cn2c(=O)n(-c3ccccc3F)c(=O)c3ccccc32)cc1
inactive: HCT-15 colon 20.6%
active: HT29 colon 9.88% | SNB-75 CNS -3.9% | SNB-19 CNS 6.93% | U251 CNS -85.3% | PC-3 prostate -33.6% | SK-MEL-5 melanoma -19.2% | UACC-62 melanoma -46.2% | LOX IMVI melanoma -86.4%

O=C(Cn1cncn1)Nc1ccc(-c2nc3ccccc3s2)cc1
inactive: HCT-15 colon 101% | HT29 colon 105% | SNB-75 CNS 92.1% | SNB-19 CNS 93% | U251 CNS 90% | PC-3 prostate 85.8% | SK-MEL-5 melanoma 86.7% | UACC-62 melanoma 95.2% | LOX IMVI melanoma 99.3%

CCc1ccc(/C=C/c2ccc(O)c3ncccc23)[n+](C)c1
inactive: HCT-15 colon 85% | HT29 colon 50.9% | SNB-75 CNS 48.1% | SNB-19 CNS 41.1% | U251 CNS 25.9% | PC-3 prostate 61.3% | SK-MEL-5 melanoma 26.3% | UACC-62 melanoma 35.7% | LOX IMVI melanoma 55.6% | SK-MEL-28 melanoma 60.7%

CCN(CC)CCN1C(=O)c2cccc3c(-c4ccc5c(c4)ncn5C4CCCCC4)ccc(c23)C1=O
inactive: SNB-19 CNS 32.6% | U251 CNS 14.7% | UACC-62 melanoma 22%
active: HCT-15 colon 8.61% | HT29 colon 0.739% | SNB-75 CNS 4.41% | PC-3 prostate 5.21% | SK-MEL-5 melanoma -96.6% | LOX IMVI melanoma -81.6%

Cc1ccc(-c2cc3c(SCC(=O)Nc4cc(C(F)(F)F)ccc4Cl)nccn3n2)cc1
active: HT29 colon -18.8%
inactive: HCT-15 colon 20.1% | SNB-75 CNS 95.3% | SNB-19 CNS 102% | U251 CNS 60% | PC-3 prostate 41.1% | SK-MEL-5 melanoma 48.1% | UACC-62 melanoma 97.5%

Cc1cnc(Nc2ccc(OCCN3CCCC3)cc2)nc1Nc1cccc(S(=O)(=O)NC(C)(C)C)c1
active: HCT-15 colon 5.6% | HT29 colon -41.8% | SNB-75 CNS -97.9% | SK-MEL-5 melanoma -90.4% | UACC-62 melanoma -23.1% | LOX IMVI melanoma -79.4% | SK-MEL-28 melanoma -10.7%
inactive: SNB-19 CNS 21.3% | U251 CNS 15.9% | PC-3 prostate 20%

Cc1cccc(NC(=O)[C@@H]2c3ccccc3C(=O)N(c3ccc(Cl)cc3)[C@H]2c2ccc(Cl)cc2)n1
inactive: HCT-15 colon 26.1% | HT29 colon 11% | SNB-75 CNS 68.5% | SNB-19 CNS 67.5% | U251 CNS 43.1% | PC-3 prostate 17.1% | SK-MEL-5 melanoma 33.1% | UACC-62 melanoma 44.1% | LOX IMVI melanoma 80.3%

COc1ccc(OC)c(NC2=C(SCCc3ccccc3)C(=O)c3ccccc3C2=O)c1
inactive: HCT-15 colon 64.2% | HT29 colon 106% | SNB-75 CNS 78% | SNB-19 CNS 82.2% | U251 CNS 77% | PC-3 prostate 64.7% | SK-MEL-5 melanoma 80.9% | UACC-62 melanoma 62.1% | LOX IMVI melanoma 66.4% | SK-MEL-28 melanoma 108%

Cc1cc2c(-c3nc4ccccn4c3NC34CC5CC(CC(C5)C3)C4)c(O)c(O)cc2c(O)c1-c1c(C)cc2c(-c3nc4ccccn4c3NC34CC5CC(CC(C5)C3)C4)c(O)c(O)cc2c1O
inactive: HCT-15 colon 20% | HT29 colon 14.1% | SNB-75 CNS 19.6% | SNB-19 CNS 17.1% | PC-3 prostate 14.7%
active: U251 CNS 6.36% | SK-MEL-5 melanoma -57.7% | UACC-62 melanoma 0.552% | LOX IMVI melanoma 3.37%

Cc1cc(N(CCNc2ccnc3cc(Cl)ccc23)Cc2cccs2)nc(Cl)n1
active: HCT-15 colon 1.01% | HT29 colon -21.5% | SNB-75 CNS -84.5% | U251 CNS -57.3% | SK-MEL-5 melanoma -31.2% | LOX IMVI melanoma -74.4% | SK-MEL-28 melanoma -43.4%
inactive: SNB-19 CNS 38.3% | PC-3 prostate 21.1% | UACC-62 melanoma 13.4%

COc1ccc(Nc2ncccc2NC(=O)c2cn(Cc3cccc(Oc4ccccc4)c3)nn2)cc1
inactive: HCT-15 colon 78.3% | HT29 colon 101% | SNB-75 CNS 83.8% | SNB-19 CNS 95.3% | U251 CNS 89.8% | PC-3 prostate 69.8% | SK-MEL-5 melanoma 76.2% | UACC-62 melanoma 67% | LOX IMVI melanoma 86.6% | SK-MEL-28 melanoma 102%

COc1cc2c(Nc3ccc(Br)cc3F)ncnc2cc1OCC1CCN(C)CC1
active: HT29 colon 5.35% | SNB-75 CNS -59.8% | U251 CNS 8.98% | SK-MEL-5 melanoma -66.3% | UACC-62 melanoma -45.8% | LOX IMVI melanoma -45.6% | SK-MEL-28 melanoma -79.7%
inactive: HCT-15 colon 11.6% | SNB-19 CNS 37.6% | PC-3 prostate 39.1%

COc1ccc(-c2ccc3c(N4CCOC[C@@H]4C)nc(N4CCOC[C@@H]4C)nc3n2)cc1CO
active: HCT-15 colon 6.93% | HT29 colon 6.32% | SNB-75 CNS -44.9% | SNB-19 CNS 9.71% | U251 CNS 7.15% | PC-3 prostate 9.37% | SK-MEL-5 melanoma -26.8% | UACC-62 melanoma -32.3% | LOX IMVI melanoma 1.2% | SK-MEL-28 melanoma -17.1%

C#Cc1cccc(Nc2ncnc3cc(OC)c(OCCCCCCC(=O)NO)cc23)c1
active: HCT-15 colon 7.16% | HT29 colon -13.4% | SNB-75 CNS 2.04% | SNB-19 CNS 7.79% | U251 CNS -58.1% | SK-MEL-5 melanoma -91.4% | UACC-62 melanoma -78.3% | LOX IMVI melanoma -89.3% | SK-MEL-28 melanoma -29.5%
inactive: PC-3 prostate 10.4%

C=CC[n+]1c(/C=C/C=C2\N(C)c3ccccc3C2(C)C)sc2ccc(OC)cc21
inactive: HCT-15 colon 12.8% | SNB-75 CNS 20% | SNB-19 CNS 28.2% | U251 CNS 15.9% | PC-3 prostate 17.6% | UACC-62 melanoma 19.5% | LOX IMVI melanoma 15.9% | SK-MEL-28 melanoma 37.5%
active: HT29 colon 9.18% | SK-MEL-5 melanoma -90.7%

CCN(CC)CCNc1ccc(N=Nc2cnc3ccccc3c2)c2ccccc12
active: HCT-15 colon -66.5% | HT29 colon -90.3% | SNB-75 CNS -56.8% | SNB-19 CNS -71.7% | U251 CNS -76.9% | PC-3 prostate -83.8% | SK-MEL-5 melanoma -97.8% | UACC-62 melanoma -92.5% | LOX IMVI melanoma -81% | SK-MEL-28 melanoma -92.8%

C=CCn1c(=O)c2cnc(Nc3ccc(N4CCN(C)CC4)cc3)nc2n1-c1cccc(C(C)(C)O)n1
inactive: SNB-19 CNS 26.9% | U251 CNS 16.7% | PC-3 prostate 28.4% | SK-MEL-5 melanoma 18.2% | UACC-62 melanoma 42.6% | SK-MEL-28 melanoma 64.4%
active: HCT-15 colon 4.74% | HT29 colon -12.4% | SNB-75 CNS 3.88% | LOX IMVI melanoma 5.87%

CCCc1cc2cc(-n3nc(C)c4c3CC(C)(C)CC4=O)cc(NC3CCC(O)CC3)c2c(=O)[nH]1 (configuration not stated)
active: HT29 colon 8.7% | LOX IMVI melanoma -18.4%
inactive: HCT-15 colon 23.6% | SNB-75 CNS 49.4% | SNB-19 CNS 40% | U251 CNS 25.6% | PC-3 prostate 33% | SK-MEL-5 melanoma 15.8% | UACC-62 melanoma 14.1% | SK-MEL-28 melanoma 36.4%

CCCNC(=O)c1cn2ncnc(Nc3cc(C(=O)NC4CC4)ccc3C)c2c1C
inactive: HCT-15 colon 87.2% | HT29 colon 81.9% | SNB-75 CNS 74.6% | SNB-19 CNS 70.7% | U251 CNS 77.2% | PC-3 prostate 74.3% | SK-MEL-5 melanoma 38.2% | UACC-62 melanoma 49.1% | LOX IMVI melanoma 40.1% | SK-MEL-28 melanoma 30.1%

C=C1C[C@H](O)[C@H](Br)C(C)(C)[C@@]12CCC(C)=C(Cl)C2
inactive: SNB-75 CNS 52.9% | SNB-19 CNS 40.7% | U251 CNS 20.4% | PC-3 prostate 16.6% | SK-MEL-28 melanoma 30.1%
active: HCT-15 colon -4.29% | HT29 colon 3.04% | SK-MEL-5 melanoma -60.8% | UACC-62 melanoma -11.8% | LOX IMVI melanoma -5.6%

COc1cnc2c(c1)C(=O)c1c-2n(CCCn2ccnc2)c(=O)c2cc(Cl)ccc12
inactive: HCT-15 colon 28.9% | SNB-75 CNS 19% | SNB-19 CNS 20.2% | PC-3 prostate 24.8% | SK-MEL-28 melanoma 52.2%
active: HT29 colon -31.5% | U251 CNS -31% | SK-MEL-5 melanoma -49.9% | UACC-62 melanoma -43.1% | LOX IMVI melanoma -52.5%

Cc1c(NC(=O)OC[C@@H]2COCCN2)cn2ncnc(Nc3ccc4c(cnn4Cc4cccc(F)c4)c3)c12
active: HCT-15 colon 4.13% | HT29 colon -6.28% | SNB-75 CNS -70.7% | SNB-19 CNS 6.8% | U251 CNS -6.22% | PC-3 prostate 9.24% | SK-MEL-5 melanoma -46.4% | UACC-62 melanoma -14.7% | LOX IMVI melanoma -11% | SK-MEL-28 melanoma -10.1%

O=C(NC[C@H](O)CO)c1ccncc1Nc1ccc(I)cc1F
active: HT29 colon 8.1% | UACC-62 melanoma -7.65% | SK-MEL-28 melanoma -12.7%
inactive: HCT-15 colon 43.9% | SNB-75 CNS 73.4% | SNB-19 CNS 51.5% | U251 CNS 55.3% | PC-3 prostate 86.4% | SK-MEL-5 melanoma 44.5% | LOX IMVI melanoma 25.2%

C/C(=N\NC(=O)Cn1c(-c2ccc(S(C)(=O)=O)cc2)nc2ccccc21)c1ccc(Cl)cc1
inactive: HCT-15 colon 87.8% | HT29 colon 98.3% | SNB-75 CNS 81.1% | SNB-19 CNS 93.4% | U251 CNS 89.7% | PC-3 prostate 52.2% | SK-MEL-5 melanoma 91.7% | UACC-62 melanoma 84.7% | LOX IMVI melanoma 100% | SK-MEL-28 melanoma 113%

N#Cc1cc2[nH]c3ccc(OC(F)(F)F)cc3c2oc1=O
inactive: HCT-15 colon 58.8% | HT29 colon 79.6% | SNB-75 CNS 53.6% | SNB-19 CNS 93.6% | U251 CNS 73.2% | PC-3 prostate 60.3% | SK-MEL-5 melanoma 70.8% | UACC-62 melanoma 88.9% | LOX IMVI melanoma 74.5% | SK-MEL-28 melanoma 93%

Nc1c2c(c(O)c3c1=C(CO)C=N3)=NCCS2
active: HCT-15 colon -87.1% | HT29 colon -20.9% | SNB-75 CNS -79.2% | SNB-19 CNS -93.7% | U251 CNS -91.5% | PC-3 prostate -51.8% | SK-MEL-5 melanoma -99.1% | UACC-62 melanoma -79.9% | LOX IMVI melanoma -89.5% | SK-MEL-28 melanoma -79%
